Results from PubChem BioAssay (Tox21).
Records with an inconclusive call do not appear. The source made the active and inactive calls. Unless noted, the call rests on the fitted dose curve.

Key:
[1] = Nuclear factor erythroid 2-related factor 2/antioxidant responsive element (Nrf2/ARE) small molecule agonists: qHTS cell viability counter screen in human keratinocytes (AID 1919968; active means well fitted curve in the direction sought with a large enough effect in the repeat runs; an effect the other way counts as inactive or inconclusive; further: nearly all actives have a fitted effect of over 55% in size)
Method in brief: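 Cytotoxicity was multiplexed with the Nrf2/ARE luciferase assay in the same wells. Stably transfected HaCaT keratinocytes were treated with test compounds for 23 h at 37 C. Cell viability was then measured by CellTiter-Fluor fluorescence.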

[2] = Nuclear factor erythroid 2-related factor 2/antioxidant responsive element (Nrf2/ARE) small molecule agonists: luciferase reporter gene qHTS assay in human keratinocytes (AID 1919969); further: nearly all actives have a fitted effect of over 35% in size; further: potency means the concentration at half of the fitted maximal effect
[3] = target: Gonadotropin-releasing hormone receptor (Homo sapiens) (UniProt P30968); experiment: Human gonadotropin-releasing hormone receptor (GnRHR) small molecule agonists, calcium flux assay in GnRHR-HEK293 cells (AID 1920063); further: nearly all actives have a fitted effect of over 35% in size
Method in brief: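 Agonist activity was measured as intracellular calcium flux in HEK293 cells engineered to stably express human GnRHR. After dye loading for 1 hour at 37 C, compounds in DMSO were added and fluorescence was followed for 3 minutes.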

[4] = target: KiSS-1 receptor (Homo sapiens) (UniProt Q969F8); experiment: Human kisspeptin (KISS1R) small molecule agonists, calcium flux assay in KISS1R-HEK293 cells (AID 1920064; active means well fitted curve in the direction sought with a large enough effect in the repeat runs; an effect the other way counts as inactive or inconclusive)
Method in brief: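 Agonist activity is monitored as intracellular calcium rise in engineered HEK293 cells carrying human KISS1R. Cells are dye-loaded for 1 h at 37 C before compound addition, and fluorescence is recorded for 3 min.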

[5] = G protein-coupled receptor (GPCR) small molecule agonists, calcium flux assay: HEK293 wild type cell line counter screen (AID 1920065)
Method in brief: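 Seed cells, incubate 18 h (37 C, 5% CO2); add calcium dye, 1 h at 37 C; pin-transfer compounds, ATP control or DMSO; read fluorescence 480/540 nm each second for 3 min.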

[6] = p53 small molecule agonists, cell-based qHTS assay with human liver microsomes: qHTS cell viability counter screen (AID 1963579); further: nearly all actives have a fitted effect of over 45% in size
Method in brief: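 p53RE-bla cells, 4,000/well, dosed 5 hours after plating, with human liver microsomes (0.5 mg/mL final) plus NADPH (0.5 mg/mL final), 16 hours at 37 C. Viability read as CellTiter-Glo luminescence after 30 min at room temperature.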

[7] = p53 small molecule agonists, cell-based qHTS assay with rat liver microsomes: qHTS cell viability counter screen (AID 1963580); further: nearly all actives have a fitted effect of over 45% in size
Method in brief: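 Rat liver microsome (0.5 mg/mL final) and NADPH (0.5 mg/mL final) co-incubation with compounds for 16 h at 37 C on HCT-116 p53RE-bla cells; cytotoxicity taken from intracellular ATP luminescence.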

[8] = p53 small molecule agonists, cell-based qHTS assay: qHTS cell viability counter screen (AID 1963581); further: nearly all actives have a fitted effect of over 45% in size
Method in brief: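 Viability was counter-screened in parallel with the p53 agonist reporter by measuring intracellular ATP luminescence in the same HCT-116 p53RE-bla wells after 16 h compound treatment at 37 C.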

[9] = target: 5-hydroxytryptamine receptor 2A (Homo sapiens) (UniProt P28223); experiment: 5-hydroxytryptamine receptor 2A (HTR2A) small molecule antagonists, cell-based qHTS assay (AID 1963586); further: nearly all actives have a fitted effect of over 45% in size; further: potency means the concentration at half of the fitted maximal effect
Method in brief: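 CHO cells stably expressing human HTR2A were plated for 18 h at 37 C, then loaded with calcium dye for 1 h. Compounds were preincubated 5 min at room temperature before DOI (4 nM solution) was added. Kinetic fluorescence was read for 3 min.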

[10] = target: 5-hydroxytryptamine receptor 2A (Homo sapiens) (UniProt P28223); experiment: 5-hydroxytryptamine receptor 2A (HTR2A) small molecule agonists, cell-based qHTS assay (AID 1963587); further: nearly all actives have a fitted effect of over 30% in size; further: potency means the concentration at half of the fitted maximal effect
Method in brief: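 Kinetic calcium-flux fluorescence (2 min, 1 sec intervals) after compound addition in agonist mode. HTR2A-CHO cells were cultured 18 h, then dye-loaded 1 h at 37 C.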

[11] = target: Muscarinic acetylcholine receptor M1 (Homo sapiens) (UniProt P11229); experiment: Cholinergic receptor muscarinic 1 (CHRM1) small molecule antagonists, cell-based qHTS assay (AID 1963588); further: nearly all actives have a fitted effect of over 40% in size
Method in brief: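 Compounds were tested at 15 concentrations in three independent runs. Dye-loaded CHRM1-CHO cells were exposed 5 min at room temperature before stimulation by acetylcholine added at 50nM. Intracellular calcium was read kinetically on FDSS for 3 min.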

[12] = target: Muscarinic acetylcholine receptor M1 (Homo sapiens) (UniProt P11229); experiment: Cholinergic receptor muscarinic 1 (CHRM1) small molecule agonists, cell-based qHTS assay (AID 1963589); further: nearly all actives have a fitted effect of over 35% in size
Method in brief: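 Cells were plated and incubated 18 h at 37 C/5% CO2, loaded with calcium dye for 1 h at 37 C, then treated with compounds in DMSO. Fluorescence was recorded kinetically at 1 sec intervals.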

[13] = cAMP Responsive Elements (CRE) small molecule agonists, cell-based qHTS assay (AID 1963590)
Method in brief: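 Cells carrying a CRE-driven beta-lactamase reporter (HEK 293T) are seeded, incubated overnight (18 h), and treated with test compounds for 3 h at 37 C; reporter activity is then detected with a FRET substrate after 2 h at room temperature.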

[14] = cAMP Responsive Elements (CRE) small molecule antagonists, cell-based qHTS assay (AID 1963591; active means well fitted inhibition curve with a large enough effect in the signal ratio in the repeat runs, not every such curve was filed as active; the % refers to the signal ratio)
Method in brief: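 Cells (CRE-bla HEK 293T, DMEM with 10% dialyzed FBS and 25 mM HEPES) are seeded and incubated 18 h. Compounds are added with NKH477 agonist at 0.25 uM final for 3 h, then FRET substrate for 2 h.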

[15] = target: Beta-2 adrenergic receptor (Homo sapiens) (UniProt P07550); experiment: Adrenergic beta2 receptor (ADRB2) small molecule antagonists, cell-based qHTS assay (AID 1963592); further: series mostly up to about 92 µM; nearly all actives have a fitted effect of over 50% in size
Method in brief: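 Assay format: CHO-ADRB2 cells, 18-20hr seeding at 37C/5% CO2, then compound plus 1nM isoproterenol agonist mix for 0.5hr RT. Homogeneous time-resolved fluorescence cAMP detection after 1hr, expressed as 665/615 nm ratio.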

[16] = target: D(2) dopamine receptor (Homo sapiens) (UniProt P14416); experiment: Dopamine D2 receptor (DRD2) small molecule agonists, cell-based qHTS assay (AID 1963594); further: nearly all actives have a fitted effect of over 35% in size
Method in brief: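 cAMP accumulation in DRD2-HEK293 cells measured by HTRF after 1 h detection; compounds added 10 min before NKH477 (200nM […]) forskolin-analogue stimulation, 30 min at room temperature, with Ro20-1724 present at 0.1 mM final.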

[17] = target: D(2) dopamine receptor (Homo sapiens) (UniProt P14416); experiment: Dopamine D2 receptor (DRD2) small molecule antagonists, cell-based qHTS assay (AID 1963595; active means well fitted inhibition curve with a large enough effect in the signal ratio in the repeat runs, with a control signal flat; the % refers to the signal ratio)
Method in brief: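 Antagonist mode in DRD2-HEK293 cells: after compound addition with 0.1 mM Ro20-1724, cells received quinpirole (12 nM) and NKH477 (200 nM) for 30 min at room temperature; HTRF cAMP read after 1 h detection.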

[18] = target: Beta-2 adrenergic receptor (Homo sapiens) (UniProt P07550); experiment: Adrenergic beta2 receptor (ADRB2) small molecule agonists, cell-based qHTS assay (AID 1963593);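 further: CHO cells stably overexpressing human ADRB2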
Method in brief: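 CHO cells stably over-expressing ADRB2 were plated overnight at 37C, then dosed with compounds plus a stimulation mix containing 100uM IBMX and 25uM Ro-20-1724 for 0.5hr at room temperature. cAMP was measured by HTRF competition, 1hr.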

Measured: Potency

5-hydroxytryptamine receptor 2A (Homo sapiens), sequence (P28223 whole entry, looked up): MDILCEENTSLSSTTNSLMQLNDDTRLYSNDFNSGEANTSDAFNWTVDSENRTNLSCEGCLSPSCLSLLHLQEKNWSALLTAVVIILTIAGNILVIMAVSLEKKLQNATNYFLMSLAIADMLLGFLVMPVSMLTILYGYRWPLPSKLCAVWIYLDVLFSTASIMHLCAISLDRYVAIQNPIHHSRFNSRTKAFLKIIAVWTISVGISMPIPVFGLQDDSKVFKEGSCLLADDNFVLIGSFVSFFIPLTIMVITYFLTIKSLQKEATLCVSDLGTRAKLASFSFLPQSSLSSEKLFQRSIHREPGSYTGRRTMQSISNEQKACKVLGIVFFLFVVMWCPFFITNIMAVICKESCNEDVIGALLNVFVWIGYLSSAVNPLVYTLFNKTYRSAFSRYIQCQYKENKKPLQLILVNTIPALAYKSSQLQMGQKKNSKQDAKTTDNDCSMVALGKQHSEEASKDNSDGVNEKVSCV
D(2) dopamine receptor (Homo sapiens), sequence (P14416 whole entry, looked up): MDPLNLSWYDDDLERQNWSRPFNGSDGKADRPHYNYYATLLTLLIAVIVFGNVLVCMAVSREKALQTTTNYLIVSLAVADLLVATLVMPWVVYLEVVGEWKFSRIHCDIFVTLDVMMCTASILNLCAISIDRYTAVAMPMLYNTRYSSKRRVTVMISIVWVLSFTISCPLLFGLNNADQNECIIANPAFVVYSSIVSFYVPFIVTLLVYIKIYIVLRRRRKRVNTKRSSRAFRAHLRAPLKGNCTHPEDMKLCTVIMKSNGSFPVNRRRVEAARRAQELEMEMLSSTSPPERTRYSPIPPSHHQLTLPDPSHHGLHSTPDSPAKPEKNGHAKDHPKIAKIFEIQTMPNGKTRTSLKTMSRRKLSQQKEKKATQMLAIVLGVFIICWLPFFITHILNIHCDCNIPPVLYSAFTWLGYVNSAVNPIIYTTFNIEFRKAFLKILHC
Beta-2 adrenergic receptor (Homo sapiens), sequence (P07550 whole entry, looked up): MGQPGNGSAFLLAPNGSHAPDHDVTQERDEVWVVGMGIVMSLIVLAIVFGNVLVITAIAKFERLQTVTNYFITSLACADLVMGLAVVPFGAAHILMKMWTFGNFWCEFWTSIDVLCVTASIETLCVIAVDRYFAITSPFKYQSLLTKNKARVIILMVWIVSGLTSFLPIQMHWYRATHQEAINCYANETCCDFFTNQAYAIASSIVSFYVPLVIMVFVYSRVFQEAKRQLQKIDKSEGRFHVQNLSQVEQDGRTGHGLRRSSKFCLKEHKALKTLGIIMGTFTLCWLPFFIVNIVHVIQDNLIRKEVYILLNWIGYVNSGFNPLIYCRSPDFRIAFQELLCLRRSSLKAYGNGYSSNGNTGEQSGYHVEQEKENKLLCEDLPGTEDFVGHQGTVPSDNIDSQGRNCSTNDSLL
Gonadotropin-releasing hormone receptor (Homo sapiens), sequence (P30968 whole entry, looked up): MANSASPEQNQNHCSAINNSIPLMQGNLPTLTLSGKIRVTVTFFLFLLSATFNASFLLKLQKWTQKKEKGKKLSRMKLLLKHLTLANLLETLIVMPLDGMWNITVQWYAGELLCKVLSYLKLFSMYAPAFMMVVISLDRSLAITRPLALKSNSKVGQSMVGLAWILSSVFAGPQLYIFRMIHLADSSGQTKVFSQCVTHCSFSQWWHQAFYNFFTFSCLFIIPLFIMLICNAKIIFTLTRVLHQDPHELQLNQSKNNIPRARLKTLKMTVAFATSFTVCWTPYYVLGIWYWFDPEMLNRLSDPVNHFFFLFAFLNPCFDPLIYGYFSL
Muscarinic acetylcholine receptor M1 (Homo sapiens), sequence (P11229 whole entry, looked up): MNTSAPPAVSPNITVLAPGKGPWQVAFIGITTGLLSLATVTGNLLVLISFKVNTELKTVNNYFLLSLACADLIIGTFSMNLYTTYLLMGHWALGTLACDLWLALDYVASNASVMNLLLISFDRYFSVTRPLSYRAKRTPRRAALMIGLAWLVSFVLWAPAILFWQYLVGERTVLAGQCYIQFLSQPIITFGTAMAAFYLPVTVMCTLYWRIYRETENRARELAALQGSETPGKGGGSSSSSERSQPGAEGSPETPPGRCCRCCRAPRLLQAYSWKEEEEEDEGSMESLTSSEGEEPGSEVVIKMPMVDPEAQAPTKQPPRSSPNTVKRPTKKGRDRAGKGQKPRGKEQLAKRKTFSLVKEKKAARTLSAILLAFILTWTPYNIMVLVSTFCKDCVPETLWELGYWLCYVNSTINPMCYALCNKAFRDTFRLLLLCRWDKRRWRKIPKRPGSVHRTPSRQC
KiSS-1 receptor (Homo sapiens), sequence (Q969F8 whole entry, looked up): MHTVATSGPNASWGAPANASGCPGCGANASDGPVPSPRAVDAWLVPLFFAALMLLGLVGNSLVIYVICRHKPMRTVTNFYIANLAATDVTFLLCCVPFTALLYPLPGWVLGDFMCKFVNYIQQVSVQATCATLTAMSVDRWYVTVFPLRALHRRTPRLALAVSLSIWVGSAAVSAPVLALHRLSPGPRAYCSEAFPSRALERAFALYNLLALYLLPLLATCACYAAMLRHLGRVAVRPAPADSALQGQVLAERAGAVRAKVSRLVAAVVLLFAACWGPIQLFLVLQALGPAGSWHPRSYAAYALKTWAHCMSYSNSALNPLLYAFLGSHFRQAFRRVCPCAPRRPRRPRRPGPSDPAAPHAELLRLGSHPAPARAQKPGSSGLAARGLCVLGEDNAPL

O=c1[nH]c2ccccc2o1
not listed: [17] | [18]
inactive: all other assays above

ClC(Cl)C(Cl)(Cl)Cl
not listed: [18]
inactive: all other assays above

CCOC(=O)CCN(SN(C)C(=O)Oc1cccc2c1OC(C)(C)C2)C(C)C
active: [2] 61.1 µM
not listed: [13] | [14]
inactive: all other assays above

C=C(C)C(=O)OCCCCOC(=O)C(=C)C
inactive: all assays above

NCCc1cc(O)c(O)cc1O
active: [9] 18.3 µM | [10] 23.9 µM
not listed: [12]
inactive: all other assays above

CCC(C)Nc1c([N+](=O)[O-])cc(C(C)(C)C)cc1[N+](=O)[O-] (stereo unspecified)
active: [2] 54.5 µM
not listed: [12] | [18]
inactive: all other assays above

CCCC[N+](=O)[O-]
not listed: [18]
inactive: all other assays above

Nc1ccc(Sc2ccc(N)cc2)cc1
active: [2] 68.6 µM
not listed: [13] | [15] | [16] | [18]
inactive: all other assays above

C[N+](C)=CCl
not listed: [16] | [18]
inactive: all other assays above

NNCc1ccccc1
not listed: [18]
inactive: all other assays above

CN(N=O)c1ccc([N+](=O)[O-])cc1
not listed: [13] | [17] | [18]
inactive: all other assays above

Cc1cnc2c(C(=O)O)c(Cl)ccc2c1
inactive: all assays above

ClSC(Cl)(Cl)Cl
not listed: [13]
inactive: all other assays above

CCC1(CC)C(=O)N=C(O)NC1=O
not listed: [12]
inactive: all other assays above

C[C@@H](N)[C@@H](O)c1ccccc1
not listed: [16]
inactive: all other assays above

CN(C)C1CSSSC1
active: [2] 61.1 µM
not listed: [13] | [14]
inactive: all other assays above

CCCN
not listed: [14]
inactive: all other assays above
